Results published in PubChem BioAssay AID1159580 (chemical genetic matrix, 2015).
Hit rate of the full screen: of about 5,500 compounds, about 2,000 (36%) were called active. Roughly 18% stayed inconclusive and do not appear here. No stated cut-off is given here; in the data, active means normalized growth mostly below about 0.91 (no sharp cut-off); inconclusive means no clear call, values can overlap the other calls; inactive means mostly above about 0.92. This is one part of the list.

Experiment: chemical genetic growth profiling, strain panel (AID 1159580);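 further: tested at 20 µM; growth read once vehicle control cultures reached saturation at 30 °C; 1 = growth at the plate median or of vehicle wells; lower values mean less growth of the strain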
Conditions: growth OD

Measured: normalized growth

CC[C@H](C)C(=O)O[C@H]1C[C@@H](C)C=C2C=C[C@H](C)[C@H](CC[C@@H]3C[C@@H](O)CC(=O)O3)[C@H]21
inactive: S. cerevisiae deletion strains, locus YJR075W, strain HOC1, active compounds read low 0.997 | S. cerevisiae deletion strains, locus YKL009W, strain mrt4, active compounds read low 0.959 | S. cerevisiae deletion strains, locus YKL068W, active compounds read low 0.988 | S. cerevisiae deletion strains, locus YKL085W, strain MDH1 (second series), active compounds read low 0.993 | S. cerevisiae deletion strains, locus YKL085W, strain MDH1, active compounds read low 0.993 | S. cerevisiae deletion strains, locus YKL160W, strain elf1, active compounds read low 1 | S. cerevisiae deletion strains, locus YKL190W, strain CNB1, active compounds read low 0.992 | S. cerevisiae deletion strains, locus YKR001C, strain vps1, active compounds read low 0.986 | S. cerevisiae deletion strains, locus YKR026C, strain gcn3, active compounds read low 0.999 | S. cerevisiae deletion strains, locus YKR091W, strain srl3, active compounds read low 1 | S. cerevisiae deletion strains, locus YLL001W, strain dnm1, active compounds read low 1.02 | S. cerevisiae deletion strains, locus YLL026W, active compounds read low 1.01 | S. cerevisiae deletion strains, locus YLL041C, strain sdh2, active compounds read low 1 | S. cerevisiae deletion strains, locus YLR027C, strain aat2, active compounds read low 1.01 | S. cerevisiae deletion strains, locus YLR039C, strain RIC1, active compounds read low 0.971 | S. cerevisiae deletion strains, locus YLR058C, strain SHM2, active compounds read low 0.957 | S. cerevisiae deletion strains, locus YLR102C, strain apc9, active compounds read low 0.994 | S. cerevisiae deletion strains, locus YLR113W, strain HOG1, active compounds read low 1 | S. cerevisiae deletion strains, locus YLR221C, strain rsa3, active compounds read low 1.01 | S. cerevisiae deletion strains, locus YLR258W, strain gsy2, active compounds read low 1.01 | S. cerevisiae deletion strains, locus YLR262C, strain YPT6 (second series), active compounds read low 1.11 | S. cerevisiae deletion strains, locus YLR262C, strain YPT6, active compounds read low 0.916 | S. cerevisiae deletion strains, locus YLR268W, strain sec22, active compounds read low 1.06 | S. cerevisiae deletion strains, locus YLR320W, strain mms22, active compounds read low 0.992 | S. cerevisiae deletion strains, locus YLR330W, strain CHS5, active compounds read low 0.969 | S. cerevisiae deletion strains, locus YLR342W, strain FKS1 (second series), active compounds read low 0.968 | S. cerevisiae deletion strains, locus YLR342W, strain FKS1, active compounds read low 1 | S. cerevisiae deletion strains, locus YLR357W, strain rsc2, active compounds read low 0.908 | S. cerevisiae deletion strains, locus YLR370C, strain arc18, active compounds read low 1.02 | S. cerevisiae deletion strains, locus YLR371W, strain rom2, active compounds read low 0.982 | S. cerevisiae deletion strains, locus YLR384C, strain iki3, active compounds read low 1.01 | S. cerevisiae deletion strains, locus YLR418C, strain cdc73, active compounds read low 0.908 | S. cerevisiae deletion strains, locus YML016C, strain PPZ1, active compounds read low 0.977 | S. cerevisiae deletion strains, locus YML032C, strain rad52, active compounds read low 1.01 | S. cerevisiae deletion strains, locus YML120C, strain ndi1, active compounds read low 1.01 | S. cerevisiae deletion strains, locus YML124C, strain tub3, active compounds read low 0.98 | S. cerevisiae deletion strains, locus YMR058W, strain fet3, active compounds read low 1 | S. cerevisiae deletion strains, locus YMR078C, strain ctf18, active compounds read low 0.987 | S. cerevisiae deletion strains, locus YMR125W, strain sto1, active compounds read low 0.984 | S. cerevisiae deletion strains, locus YMR129W, active compounds read low 1.01 | S. cerevisiae deletion strains, locus YMR205C, strain PFK2, active compounds read low 1 | S. cerevisiae deletion strains, locus YMR223W, strain ubp8, active compounds read low 0.948 | S. cerevisiae deletion strains, locus YMR231W, strain pep5, active compounds read low 0.998 | S. cerevisiae deletion strains, locus YMR263W, strain SAP30, active compounds read low 0.987 | S. cerevisiae deletion strains, locus YMR307W, strain GAS1, active compounds read low 0.984 | S. cerevisiae deletion strains, locus YNL067W, strain RPL9B, active compounds read low 1.01 | S. cerevisiae deletion strains, locus YNL071W, strain lat1, active compounds read low 1.01 | S. cerevisiae deletion strains, locus YNL128W, strain TEP1, active compounds read low 0.97 | S. cerevisiae deletion strains, locus YNL153C, strain GIM3, active compounds read low 1.02 | S. cerevisiae deletion strains, locus YNL183C, strain NPR1, active compounds read low 0.939 | S. cerevisiae deletion strains, locus YNL209W, strain ssb2, active compounds read low 1.01 | S. cerevisiae deletion strains, locus YNL233W, strain BNI4, active compounds read low 1.01 | S. cerevisiae deletion strains, locus YNL248C, strain rpa49, active compounds read low 1.01 | S. cerevisiae deletion strains, locus YNL250W, strain rad50, active compounds read low 0.958 | S. cerevisiae deletion strains, locus YNL271C, strain bni1, active compounds read low 0.994 | S. cerevisiae deletion strains, locus YNL298W, strain CLA4, active compounds read low 0.99 | S. cerevisiae deletion strains, locus YNL307C, strain MCK1, active compounds read low 0.948 | S. cerevisiae deletion strains, locus YNL322C, strain KRE1 (second series), active compounds read low 1.02 | S. cerevisiae deletion strains, locus YNL322C, strain KRE1, active compounds read low 0.986 | S. cerevisiae deletion strains, locus YNR049C, strain mso1, active compounds read low 1.01 | S. cerevisiae deletion strains, locus YNR052C, strain pop2, active compounds read low 0.999 | S. cerevisiae deletion strains, locus YOL006C, strain TOP1, active compounds read low 0.953 | S. cerevisiae deletion strains, locus YOL012C, strain htz1 0.797 | S. cerevisiae deletion strains, locus YOL147C, strain pex11, active compounds read low 0.986 | S. cerevisiae deletion strains, locus YOR001W, strain rrp6, active compounds read low 1.02 | S. cerevisiae deletion strains, locus YOR061W, strain CKA2, active compounds read low 0.964 | S. cerevisiae deletion strains, locus YOR069W, strain VPS5, active compounds read low 0.981 | S. cerevisiae deletion strains, locus YOR070C, strain gyp1, active compounds read low 1 | S. cerevisiae deletion strains, locus YOR080W, strain dia2, active compounds read low 0.998 | S. cerevisiae deletion strains, locus YOR083W, strain WHI5, active compounds read low 1 | S. cerevisiae deletion strains, locus YOR106W, strain vam3, active compounds read low 0.99 | S. cerevisiae deletion strains, locus YOR136W, strain idh2, active compounds read low 0.98 | S. cerevisiae deletion strains, locus YOR144C, strain elg1, active compounds read low 0.993 | S. cerevisiae deletion strains, locus YOR184W, strain ser1, active compounds read low 0.94 | S. cerevisiae deletion strains, locus YOR231W, strain MKK1, active compounds read low 0.983 | S. cerevisiae deletion strains, locus YOR265W, strain rbl2, active compounds read low 1.01 | S. cerevisiae deletion strains, locus YOR270C, strain vph1, active compounds read low 0.881 | S. cerevisiae deletion strains, locus YOR290C, strain snf2, active compounds read low 1.02 | S. cerevisiae deletion strains, locus YOR316C, strain cot1, active compounds read low 0.993 | S. cerevisiae deletion strains, locus YPL051W, strain arl3, active compounds read low 0.999 | S. cerevisiae deletion strains, locus YPL055C, strain LGE1, active compounds read low 0.939 | S. cerevisiae deletion strains, locus YPL078C, strain atp4, active compounds read low 1.01 | S. cerevisiae deletion strains, locus YPL106C, strain sse1, active compounds read low 1.06 | S. cerevisiae deletion strains, locus YPL240C, strain hsp82, active compounds read low 1.01 | S. cerevisiae deletion strains, locus YPL241C, strain CIN2, active compounds read low 0.979 | S. cerevisiae deletion strains, locus YPL256C, strain CLN2, active compounds read low 1.02 | S. cerevisiae deletion strains, locus YPR119W, strain clb2, active compounds read low 0.986 | S. cerevisiae deletion strains, locus YPR141C, strain kar3, active compounds read low 0.971 | S. cerevisiae deletion strains, locus YPR163C, strain tif3, active compounds read low 0.995 | S. cerevisiae deletion strains, locus YPR167C, strain met16, active compounds read low 0.99 | S. cerevisiae deletion strains, strain wtn01, active compounds read low 1.01 | S. cerevisiae strains, strain wild type, active compounds read low 0.963
